CYP2C9 inh = blocks human cytochrome P450 2C9. P11712. inhibition, % at 5 µM. hit rate 20% among 96,000. CYP2C9 Supersomes, luciferin-H conversion, luminescence;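 active = blocking of liver enzyme CYP2C9 beyond about 50% at 5 µM, limit read from the data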
CYP2C19 act = cytochrome P450 2C19 (human) activation. 96,000 tested, under 10 active. recombinant CYP2C19, luciferin-H EGE luminescence; active compounds read high; 0 = fully inhibited enzyme, 1 = untreated enzyme. P33261. activation factor at 5 µM;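 active = activation factor of at least 2 at 5 µM in the primary screen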
Target sequence (P33261 whole entry, looked up): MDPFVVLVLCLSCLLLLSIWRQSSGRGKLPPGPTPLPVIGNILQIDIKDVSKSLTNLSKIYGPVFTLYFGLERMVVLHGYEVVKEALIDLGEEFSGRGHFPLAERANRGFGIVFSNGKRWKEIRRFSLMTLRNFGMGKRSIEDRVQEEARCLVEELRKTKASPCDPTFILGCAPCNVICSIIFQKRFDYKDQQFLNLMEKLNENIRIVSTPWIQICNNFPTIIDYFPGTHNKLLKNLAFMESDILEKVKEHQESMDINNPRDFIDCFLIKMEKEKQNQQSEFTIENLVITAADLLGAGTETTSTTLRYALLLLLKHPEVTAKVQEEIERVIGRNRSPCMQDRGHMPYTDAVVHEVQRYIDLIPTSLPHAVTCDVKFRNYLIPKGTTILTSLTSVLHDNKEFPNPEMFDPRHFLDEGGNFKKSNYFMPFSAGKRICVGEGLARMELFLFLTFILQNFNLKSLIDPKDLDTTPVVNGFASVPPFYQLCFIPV
CYP2C19 inh = blocks human cytochrome P450 2C19. P33261. CYP2C19 Supersomes, luciferin-H EGE luminescence, 30 min. inhibition, % at 5 µM. hit rate 21% among 96,000;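 active = CYP2C19 inhibition above a set limit at 5 µM in the primary screen, cut at about 50% in these data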
CYP2C9 act = CYP2C9 (human) activation. P11712. recombinant CYP2C9, luciferin-H conversion, luminescence; active compounds read high; factor 1 = untreated enzyme, 0 = blocked. activation factor at 5 µM. hit rate 1.4% among 96,000;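 active = activation factor of 2 or more for CYP2C9 at a 5 µM dose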
Cav3 T inh = blocks human Cav3.2 T-type calcium channel; Cav3.2-expressing cells, Fluo-4 calcium fluorescence FDSS; active compounds read low; O95180; AID 449739; B-score at 10 µM; hit rate 4% among 100,000;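 active = single-dose well whose peak fluorescence ratio is a statistical outlier from its plate by either plate-standardised score or position-corrected B-score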
Hits are given with their value; 0 = inactive; - = not tested or not shown. This is a sample that favours compounds with a hit; in the whole collection about 27% have one here.

SMILES	CYP2C9 inh	CYP2C19 act	CYP2C19 inh	CYP2C9 act	Cav3 T inh
Cc1cccc(N2C(=O)CSC2c2cccnc2)c1 (centres undefined)	0	0	0	0	0
COC(=O)CSc1nnc(-c2ccco2)n1Cc1ccco1	0	0	0	0	0
CSc1ccccc1NC(=O)CN(c1ccccc1)S(=O)(=O)N(C)C	0	0	0	0	0
COC(=O)c1c(NC(=O)CC2SCC(C(=O)OC)NC2=O)sc2c1CCCC2 (centres undefined)	0	0	69	2.2	0
COc1cc(OC)c2c3c(c(C4CCCCC4)nc2c1)CCC3	-	-	-	-	0
Cc1cc(C(F)F)n2ncc(C(=O)NCCc3ccccc3Cl)c2n1	0	0	74	0	0
CCOC(=O)N1CCN(C(=O)C2CCN(S(=O)(=O)c3cc(Cl)ccc3Cl)CC2)CC1	0	0	51.4	2.4	0
CCSc1ncc(Cl)c(C(=O)Nc2ccc(S(=O)(=O)Nc3onc(C)c3C)cc2)n1	57.5	0	0	0	0
Cc1ccc(C(=O)N(Cc2nc(-c3ccc(C)cc3)no2)C(C)C)cc1	0	0	0	0	0
Cc1nn(C(C)C(=O)NNC(=S)Nc2ccc(F)cc2)c(C)c1[N+](=O)[O-] (centres undefined)	55.0	0	0	0	0
Cc1cc(C)c2ccc(C)[n+]([O-])c2c1O	0	0	0	3.5	0
CCc1nnc2n1N=C(c1ccc(OC)cc1)CS2	-	-	-	-	0
O=C(OCc1c(Cl)nc2sccn12)c1cc2c(s1)CCCC2	0	0	0	0	0
CCOC(=O)Cn1c(C)c(C#N)c2ccccc21	50.3	0	57.2	0	0
C[C@@H]1C=C(C(=O)NC2CC2)O[C@H](OCc2ccc(CO)cc2)C1	-	-	-	-	0
C/C(=N\NC(=O)C(NC(=O)c1ccccc1)C(C)C)c1ccccc1 (centres undefined)	0	0	0	0	0
Cc1nc2cc(-c3cccc(F)c3)nn2c(C)c1CCC(=O)NC(C)CCc1ccco1 (centres undefined)	91.3	0	90.7	0	-5.48
COc1ccc(S(=O)(=O)NC2CCCC2)cc1Br	0	0	97.0	2.4	0
Oc1ccc(-c2nnc(-c3ccc(O)cc3)nn2)cc1	0	0	0	0	0
CCOC(=O)Cc1csc(NC(=O)CSc2nnc(-n3nc(C)cc3C)c3ccccc23)n1	92	0	79	0	0
CCC(=O)Nc1ccc(-c2nc(-c3ccccc3)n(CC(=O)N3CCCCC3)n2)cc1	0	0	0	0	0
O=C(CCCNS(=O)(=O)c1ccc(Br)cc1)N1CC[C@@]2(O)CCCC[C@H]2C1	0	0	0	0	0
CN1CC(=O)NC1=NC(=O)C12CC3CC(CC(C3)C1)C2	0	0	0	0	0
Cc1ccc(NC(C(N)=O)c2c(C)[nH]c(=O)[nH]c2=O)cc1 (centres undefined)	0	0	0	0	0
O=C(c1ccc(-c2ccccc2)cc1)N1CCN(C(=O)c2ccco2)CC1	0	0	0	0	0
SMILES	CYP2C9 inh	CYP2C19 act	CYP2C19 inh	CYP2C9 act	Cav3 T inh
CCOC(=O)Cn1nnnc1C(C(C)C)N(Cc1cccs1)Cc1cc2cc(C)ccc2[nH]c1=O (centres undefined)	64	0	84	0	0
CC(C)n1nnnc1SCC(=O)NCc1ccc2c(c1)OCO2	0	0	0	0	0
COc1ccc(CC(=O)Nc2ccc3c(c2)CCC3)cc1OC	0	0	81.1	0	0
c1ccc(C2C3=C(Nc4ncnn42)c2ccccc2CCC3)cc1 (centres undefined)	0	0	51.6	0	0
O=C(c1cnc(-c2ccccc2)s1)c1ccc(Cl)cc1Cl	0	0	56.8	0	0
CC(=O)N1CCN(CC(=O)Nc2c(Cl)cc(Cl)cc2Cl)CC1	0	0	0	0	0
CC(=O)NCCN=Cc1sc2ccccc2c1O	0	0	0	0	0
COc1ccc(NC(=S)NCCc2ccccc2)c(OC)c1	0	0	90	0	0
c1ccc(-c2ccc(-c3ccccn3)nn2)nc1	0	0	55.6	0	-
O=C(CC1Sc2ccccc2NC1=O)Nc1cccc(C(=O)O)c1 (centres undefined)	0	0	0	0	-
O=C(NCc1ccco1)C1(S(=O)(=O)c2ccc(Cl)cc2)CC1	0	0	73	0	0
CN(CC(=O)Nc1ccc(F)c(Cl)c1)S(=O)(=O)c1cccc2nsnc12	-	-	-	-	0
COC(=O)c1cc(C#N)c(Oc2ccccc2OC)nc1C	51.8	0	71.7	0	0
CCC(Sc1nc2c(c(=O)n1CC)SC(C)C2)C(=O)OC (centres undefined)	56	0	0	0	0

High-throughput results: PubChem BioAssay, several laboratories
